In ChEMBL document CHEMBL2218924, “A broad activity screen in support of a chemogenomic map for kinase signalling research and drug discovery” (Biochem J, 2013) one finds residual activity data, which are given here for four compounds.

For test [1], the target named is Homeodomain-interacting protein kinase 3 (Homo sapiens) (UniProt Q9H422). The conditions noted are these: at 10 µM.
Test [2] has as its target T1, Serine/threonine-protein kinase haspin (Homo sapiens) (UniProt Q8TF76).
T1 sequence (whole entry): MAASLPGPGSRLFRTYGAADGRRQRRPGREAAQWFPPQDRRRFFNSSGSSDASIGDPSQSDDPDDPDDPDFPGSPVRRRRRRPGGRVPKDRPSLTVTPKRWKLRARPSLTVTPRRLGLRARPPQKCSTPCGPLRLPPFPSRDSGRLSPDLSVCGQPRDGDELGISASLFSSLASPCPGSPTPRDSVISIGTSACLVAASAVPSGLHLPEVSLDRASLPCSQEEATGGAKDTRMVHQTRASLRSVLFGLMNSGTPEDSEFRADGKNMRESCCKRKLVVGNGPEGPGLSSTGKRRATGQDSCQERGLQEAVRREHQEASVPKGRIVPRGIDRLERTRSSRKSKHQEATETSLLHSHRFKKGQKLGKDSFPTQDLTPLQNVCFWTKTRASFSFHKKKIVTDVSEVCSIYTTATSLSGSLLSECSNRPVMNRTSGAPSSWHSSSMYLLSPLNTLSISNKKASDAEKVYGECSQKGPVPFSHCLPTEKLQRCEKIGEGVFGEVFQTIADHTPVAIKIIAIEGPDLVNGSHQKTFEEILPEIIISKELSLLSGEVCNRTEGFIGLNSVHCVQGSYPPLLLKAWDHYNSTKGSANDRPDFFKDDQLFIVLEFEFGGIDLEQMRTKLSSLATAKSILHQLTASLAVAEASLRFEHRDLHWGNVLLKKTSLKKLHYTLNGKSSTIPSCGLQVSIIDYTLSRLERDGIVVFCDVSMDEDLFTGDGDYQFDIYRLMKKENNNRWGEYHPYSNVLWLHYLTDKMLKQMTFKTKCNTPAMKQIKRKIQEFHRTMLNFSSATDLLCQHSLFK
The conditions noted are these: at 1 µM.

Test [3] deals with T1, Serine/threonine-protein kinase haspin (Homo sapiens). The conditions noted are these: at 10 µM.
The target in test [4] is Tyrosine-protein kinase HCK (Homo sapiens) (UniProt P08631). The conditions noted are these: at 1 µM.
For test [5] the target is unchanged. The conditions noted are these: at 10 µM.
The target is the same in test [6]. The conditions noted are these: at 1 µM. The source holds these as a separate data set.
For test [7] the target is unchanged. To be noted: at 10 µM. This is another data set of the same source.
For test [8], the target named is Insulin-like growth factor 1 receptor (Homo sapiens) (UniProt P08069). To be noted: at 1 µM.
Test [9] addresses Protein kinase C eta type (Homo sapiens) (UniProt P24723). The conditions noted are these: at 1 µM.
For test [10] the target is unchanged. The conditions noted are these: at 10 µM.
The target in test [11] is Protein kinase C theta type (Homo sapiens) (UniProt Q04759). The conditions noted are these: at 1 µM.
The target is the same in test [12]. The conditions noted are these: at 10 µM.
Test [13] deals with T2, Protein kinase C iota type (Homo sapiens) (UniProt P41743).
T2 sequence (whole entry): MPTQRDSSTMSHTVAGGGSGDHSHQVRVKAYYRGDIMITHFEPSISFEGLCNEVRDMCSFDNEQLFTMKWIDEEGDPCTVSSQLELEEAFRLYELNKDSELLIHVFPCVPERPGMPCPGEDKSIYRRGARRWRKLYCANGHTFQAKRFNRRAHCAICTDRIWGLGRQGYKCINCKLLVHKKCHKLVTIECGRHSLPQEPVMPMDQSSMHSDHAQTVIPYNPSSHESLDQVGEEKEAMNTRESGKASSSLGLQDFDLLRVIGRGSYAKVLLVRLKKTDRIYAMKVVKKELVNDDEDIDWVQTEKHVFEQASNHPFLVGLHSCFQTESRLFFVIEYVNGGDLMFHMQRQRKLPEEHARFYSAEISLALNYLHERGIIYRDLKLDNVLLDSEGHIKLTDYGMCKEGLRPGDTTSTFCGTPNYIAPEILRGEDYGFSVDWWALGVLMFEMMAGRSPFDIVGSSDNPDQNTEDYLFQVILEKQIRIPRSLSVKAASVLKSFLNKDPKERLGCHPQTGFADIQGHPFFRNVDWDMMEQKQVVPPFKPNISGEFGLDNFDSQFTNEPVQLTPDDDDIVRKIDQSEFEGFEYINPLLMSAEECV
To be noted: at 1 µM.

The target in test [14] is T2, Protein kinase C iota type (Homo sapiens). The conditions noted are these: at 10 µM.
Test [15] concerns the target T3, Serine/threonine-protein kinase D2 (Homo sapiens) (UniProt Q9BZL6).
T3 sequence (whole entry): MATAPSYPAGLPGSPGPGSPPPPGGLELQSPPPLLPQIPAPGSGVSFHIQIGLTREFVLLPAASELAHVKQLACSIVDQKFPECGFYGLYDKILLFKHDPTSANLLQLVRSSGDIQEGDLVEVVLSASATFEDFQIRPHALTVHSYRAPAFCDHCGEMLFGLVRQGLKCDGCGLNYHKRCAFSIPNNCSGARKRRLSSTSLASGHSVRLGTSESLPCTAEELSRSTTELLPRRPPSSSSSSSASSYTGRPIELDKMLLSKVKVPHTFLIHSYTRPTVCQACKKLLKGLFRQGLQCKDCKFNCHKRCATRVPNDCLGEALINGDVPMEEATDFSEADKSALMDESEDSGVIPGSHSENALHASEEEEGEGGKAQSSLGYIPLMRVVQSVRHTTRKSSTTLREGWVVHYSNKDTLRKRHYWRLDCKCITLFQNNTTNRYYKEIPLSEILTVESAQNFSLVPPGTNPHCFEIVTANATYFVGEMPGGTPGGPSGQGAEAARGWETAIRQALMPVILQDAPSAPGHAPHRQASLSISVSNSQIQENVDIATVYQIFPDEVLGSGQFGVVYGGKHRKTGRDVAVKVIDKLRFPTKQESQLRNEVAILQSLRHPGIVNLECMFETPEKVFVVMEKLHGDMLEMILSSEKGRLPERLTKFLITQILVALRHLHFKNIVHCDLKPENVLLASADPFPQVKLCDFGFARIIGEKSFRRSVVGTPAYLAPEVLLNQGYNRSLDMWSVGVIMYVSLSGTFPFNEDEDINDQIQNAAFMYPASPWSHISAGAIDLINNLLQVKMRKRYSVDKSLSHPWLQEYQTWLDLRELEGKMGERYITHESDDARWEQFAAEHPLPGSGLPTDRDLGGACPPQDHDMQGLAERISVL
To be noted: at 1 µM.

Test [16] addresses T3, Serine/threonine-protein kinase D2 (Homo sapiens). To be noted: at 10 µM.
For test [17], the target named is Insulin-like growth factor 1 receptor (Homo sapiens) (UniProt P08069). To be noted: at 10 µM.
The target of test [18] is T4, Serine/threonine-protein kinase D1 (Homo sapiens) (UniProt Q15139).
T4 sequence (whole entry): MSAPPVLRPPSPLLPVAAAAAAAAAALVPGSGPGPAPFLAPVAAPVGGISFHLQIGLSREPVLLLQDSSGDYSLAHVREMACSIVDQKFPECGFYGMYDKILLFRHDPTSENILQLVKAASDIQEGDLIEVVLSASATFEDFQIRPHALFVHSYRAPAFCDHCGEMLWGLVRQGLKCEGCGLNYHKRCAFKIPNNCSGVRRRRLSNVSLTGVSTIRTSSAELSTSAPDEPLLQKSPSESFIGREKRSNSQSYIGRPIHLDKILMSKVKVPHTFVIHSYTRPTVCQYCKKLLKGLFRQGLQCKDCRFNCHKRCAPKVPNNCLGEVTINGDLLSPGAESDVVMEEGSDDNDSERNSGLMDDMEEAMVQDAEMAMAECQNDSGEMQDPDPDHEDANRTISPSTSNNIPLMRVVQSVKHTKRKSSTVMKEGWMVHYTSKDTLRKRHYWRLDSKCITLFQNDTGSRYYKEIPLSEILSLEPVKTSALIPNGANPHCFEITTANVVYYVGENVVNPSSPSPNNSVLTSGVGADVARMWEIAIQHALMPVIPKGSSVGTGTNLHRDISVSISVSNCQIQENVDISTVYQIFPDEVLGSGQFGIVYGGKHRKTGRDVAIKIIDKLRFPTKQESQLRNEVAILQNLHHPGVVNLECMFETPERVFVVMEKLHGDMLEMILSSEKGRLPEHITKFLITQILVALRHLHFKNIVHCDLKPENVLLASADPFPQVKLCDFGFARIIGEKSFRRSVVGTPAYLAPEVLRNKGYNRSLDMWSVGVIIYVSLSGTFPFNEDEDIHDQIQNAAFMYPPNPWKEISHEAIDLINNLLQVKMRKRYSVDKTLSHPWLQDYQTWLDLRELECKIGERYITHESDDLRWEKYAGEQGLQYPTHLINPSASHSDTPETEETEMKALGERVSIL
To be noted: at 1 µM.

Test [19] deals with T4, Serine/threonine-protein kinase D1 (Homo sapiens). The conditions noted are these: at 10 µM.
Test [20] concerns the target T5, Protein kinase C zeta type (Homo sapiens) (UniProt Q05513).
T5 sequence (whole entry): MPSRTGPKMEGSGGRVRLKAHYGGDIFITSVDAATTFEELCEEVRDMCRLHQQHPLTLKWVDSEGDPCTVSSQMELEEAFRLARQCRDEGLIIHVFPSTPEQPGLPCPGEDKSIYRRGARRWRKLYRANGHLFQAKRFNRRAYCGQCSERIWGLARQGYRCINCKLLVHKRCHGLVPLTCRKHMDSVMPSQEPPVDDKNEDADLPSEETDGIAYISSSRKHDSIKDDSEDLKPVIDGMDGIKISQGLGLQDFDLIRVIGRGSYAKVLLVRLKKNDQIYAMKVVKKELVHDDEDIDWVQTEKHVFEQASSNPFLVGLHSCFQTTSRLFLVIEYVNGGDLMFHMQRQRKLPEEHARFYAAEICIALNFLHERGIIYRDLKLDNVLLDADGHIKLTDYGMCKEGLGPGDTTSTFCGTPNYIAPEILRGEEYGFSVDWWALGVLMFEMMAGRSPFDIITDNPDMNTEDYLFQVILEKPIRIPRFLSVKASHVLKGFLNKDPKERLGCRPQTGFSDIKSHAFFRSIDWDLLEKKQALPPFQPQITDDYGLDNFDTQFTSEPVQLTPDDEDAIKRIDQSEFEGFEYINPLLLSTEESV
The conditions noted are these: at 10 µM.

Sequence of Protein kinase C theta type (Homo sapiens) (Q04759 whole entry, looked up): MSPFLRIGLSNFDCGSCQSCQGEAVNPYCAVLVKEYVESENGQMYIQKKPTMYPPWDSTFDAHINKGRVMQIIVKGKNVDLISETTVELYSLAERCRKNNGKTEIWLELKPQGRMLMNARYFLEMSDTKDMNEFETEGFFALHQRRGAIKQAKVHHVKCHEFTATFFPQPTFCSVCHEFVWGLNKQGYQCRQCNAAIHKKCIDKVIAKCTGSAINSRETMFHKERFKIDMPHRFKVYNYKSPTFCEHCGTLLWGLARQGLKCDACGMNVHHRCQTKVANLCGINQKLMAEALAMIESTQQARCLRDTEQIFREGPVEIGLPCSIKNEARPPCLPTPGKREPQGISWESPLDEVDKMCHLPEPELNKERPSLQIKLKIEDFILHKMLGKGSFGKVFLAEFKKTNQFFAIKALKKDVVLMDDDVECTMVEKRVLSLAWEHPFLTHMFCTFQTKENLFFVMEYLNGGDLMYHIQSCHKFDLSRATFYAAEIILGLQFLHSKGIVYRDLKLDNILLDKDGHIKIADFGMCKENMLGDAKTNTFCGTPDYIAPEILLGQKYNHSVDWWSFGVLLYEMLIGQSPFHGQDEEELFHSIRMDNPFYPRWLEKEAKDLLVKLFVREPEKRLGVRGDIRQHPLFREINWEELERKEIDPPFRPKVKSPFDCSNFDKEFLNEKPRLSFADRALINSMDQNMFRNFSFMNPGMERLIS
Sequence of Tyrosine-protein kinase HCK (Homo sapiens) (P08631 2-526 limits assumed): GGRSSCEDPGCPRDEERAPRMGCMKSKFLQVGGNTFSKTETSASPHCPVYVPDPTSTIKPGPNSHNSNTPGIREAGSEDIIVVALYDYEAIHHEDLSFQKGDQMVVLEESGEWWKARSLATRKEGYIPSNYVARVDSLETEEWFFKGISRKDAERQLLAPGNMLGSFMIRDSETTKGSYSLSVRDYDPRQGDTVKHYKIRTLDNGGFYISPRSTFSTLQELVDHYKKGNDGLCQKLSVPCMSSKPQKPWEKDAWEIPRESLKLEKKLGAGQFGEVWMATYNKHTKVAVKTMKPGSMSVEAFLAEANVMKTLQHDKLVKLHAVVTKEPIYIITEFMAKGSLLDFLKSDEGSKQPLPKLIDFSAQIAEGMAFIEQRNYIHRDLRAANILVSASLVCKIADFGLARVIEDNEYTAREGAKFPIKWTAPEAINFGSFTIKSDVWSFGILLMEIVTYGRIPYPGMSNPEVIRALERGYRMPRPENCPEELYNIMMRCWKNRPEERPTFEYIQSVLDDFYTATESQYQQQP
Sequence of Homeodomain-interacting protein kinase 3 (Homo sapiens) (Q9H422 whole entry, looked up): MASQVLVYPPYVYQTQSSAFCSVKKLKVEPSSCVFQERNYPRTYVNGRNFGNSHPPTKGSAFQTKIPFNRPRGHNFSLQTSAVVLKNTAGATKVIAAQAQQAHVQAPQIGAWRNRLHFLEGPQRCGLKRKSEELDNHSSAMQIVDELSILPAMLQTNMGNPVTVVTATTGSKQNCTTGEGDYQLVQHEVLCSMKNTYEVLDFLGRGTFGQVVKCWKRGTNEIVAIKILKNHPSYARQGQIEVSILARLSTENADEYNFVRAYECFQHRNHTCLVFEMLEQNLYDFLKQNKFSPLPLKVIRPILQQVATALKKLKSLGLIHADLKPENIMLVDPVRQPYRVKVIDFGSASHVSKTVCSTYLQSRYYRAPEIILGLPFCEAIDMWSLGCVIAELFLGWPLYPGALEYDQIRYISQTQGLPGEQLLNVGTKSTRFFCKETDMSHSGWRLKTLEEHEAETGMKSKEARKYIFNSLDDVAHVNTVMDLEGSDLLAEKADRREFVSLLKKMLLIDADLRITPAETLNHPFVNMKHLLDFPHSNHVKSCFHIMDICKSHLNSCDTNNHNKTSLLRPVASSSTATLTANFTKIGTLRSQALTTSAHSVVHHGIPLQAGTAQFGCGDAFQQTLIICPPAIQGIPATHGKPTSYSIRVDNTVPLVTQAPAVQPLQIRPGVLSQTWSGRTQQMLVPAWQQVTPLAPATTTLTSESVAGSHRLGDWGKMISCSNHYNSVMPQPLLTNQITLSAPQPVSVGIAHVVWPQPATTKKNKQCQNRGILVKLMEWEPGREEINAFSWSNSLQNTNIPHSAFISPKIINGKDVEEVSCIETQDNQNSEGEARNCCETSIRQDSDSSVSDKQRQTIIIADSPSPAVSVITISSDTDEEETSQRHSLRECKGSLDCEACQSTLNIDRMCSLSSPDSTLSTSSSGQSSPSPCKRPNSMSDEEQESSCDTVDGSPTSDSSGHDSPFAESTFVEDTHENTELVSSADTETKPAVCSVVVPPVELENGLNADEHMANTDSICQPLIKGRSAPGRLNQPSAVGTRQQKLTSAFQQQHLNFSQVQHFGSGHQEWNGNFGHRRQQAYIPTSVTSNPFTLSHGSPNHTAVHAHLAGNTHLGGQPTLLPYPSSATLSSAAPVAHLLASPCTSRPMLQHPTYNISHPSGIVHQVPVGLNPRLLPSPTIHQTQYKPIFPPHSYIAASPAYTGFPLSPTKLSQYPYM
Sequence of Protein kinase C eta type (Homo sapiens) (P24723 whole entry): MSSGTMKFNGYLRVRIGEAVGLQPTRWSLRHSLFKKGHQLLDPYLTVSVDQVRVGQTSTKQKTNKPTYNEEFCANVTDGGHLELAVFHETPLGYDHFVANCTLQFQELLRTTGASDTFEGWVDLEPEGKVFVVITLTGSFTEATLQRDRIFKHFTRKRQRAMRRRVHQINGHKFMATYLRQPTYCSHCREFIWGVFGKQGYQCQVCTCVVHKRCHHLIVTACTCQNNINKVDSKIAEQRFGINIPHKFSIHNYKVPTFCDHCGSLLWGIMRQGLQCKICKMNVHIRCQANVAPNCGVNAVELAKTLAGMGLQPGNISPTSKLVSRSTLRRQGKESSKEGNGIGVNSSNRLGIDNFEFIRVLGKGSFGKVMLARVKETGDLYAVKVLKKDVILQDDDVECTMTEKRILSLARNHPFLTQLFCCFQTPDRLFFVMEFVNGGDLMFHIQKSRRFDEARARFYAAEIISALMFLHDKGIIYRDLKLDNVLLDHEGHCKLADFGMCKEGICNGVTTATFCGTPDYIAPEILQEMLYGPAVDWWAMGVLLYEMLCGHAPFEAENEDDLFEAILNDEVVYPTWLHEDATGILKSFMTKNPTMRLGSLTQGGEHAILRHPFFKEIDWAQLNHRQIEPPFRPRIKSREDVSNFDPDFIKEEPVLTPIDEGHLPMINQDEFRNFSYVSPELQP
Sequence of Insulin-like growth factor 1 receptor (Homo sapiens) (P08069 31-736 limits assumed): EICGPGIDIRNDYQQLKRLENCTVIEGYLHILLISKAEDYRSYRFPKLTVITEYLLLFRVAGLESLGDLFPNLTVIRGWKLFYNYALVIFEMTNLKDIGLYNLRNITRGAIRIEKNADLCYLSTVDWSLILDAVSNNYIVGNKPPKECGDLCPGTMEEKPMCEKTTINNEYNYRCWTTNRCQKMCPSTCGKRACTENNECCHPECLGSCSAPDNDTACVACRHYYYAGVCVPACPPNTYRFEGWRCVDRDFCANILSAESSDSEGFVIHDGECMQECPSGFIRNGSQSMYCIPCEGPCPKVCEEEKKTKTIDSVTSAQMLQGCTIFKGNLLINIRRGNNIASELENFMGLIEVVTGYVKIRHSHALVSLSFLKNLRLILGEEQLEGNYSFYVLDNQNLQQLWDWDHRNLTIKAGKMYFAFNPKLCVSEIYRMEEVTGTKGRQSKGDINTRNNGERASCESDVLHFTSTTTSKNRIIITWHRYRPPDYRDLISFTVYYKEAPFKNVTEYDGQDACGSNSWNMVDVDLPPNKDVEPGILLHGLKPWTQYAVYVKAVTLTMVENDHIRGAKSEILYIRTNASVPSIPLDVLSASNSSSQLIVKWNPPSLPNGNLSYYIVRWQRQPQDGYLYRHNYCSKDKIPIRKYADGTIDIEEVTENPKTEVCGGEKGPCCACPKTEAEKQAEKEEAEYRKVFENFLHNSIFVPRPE
Sequence of Insulin-like growth factor 1 receptor (Homo sapiens) (P08069 741-1367 limits assumed): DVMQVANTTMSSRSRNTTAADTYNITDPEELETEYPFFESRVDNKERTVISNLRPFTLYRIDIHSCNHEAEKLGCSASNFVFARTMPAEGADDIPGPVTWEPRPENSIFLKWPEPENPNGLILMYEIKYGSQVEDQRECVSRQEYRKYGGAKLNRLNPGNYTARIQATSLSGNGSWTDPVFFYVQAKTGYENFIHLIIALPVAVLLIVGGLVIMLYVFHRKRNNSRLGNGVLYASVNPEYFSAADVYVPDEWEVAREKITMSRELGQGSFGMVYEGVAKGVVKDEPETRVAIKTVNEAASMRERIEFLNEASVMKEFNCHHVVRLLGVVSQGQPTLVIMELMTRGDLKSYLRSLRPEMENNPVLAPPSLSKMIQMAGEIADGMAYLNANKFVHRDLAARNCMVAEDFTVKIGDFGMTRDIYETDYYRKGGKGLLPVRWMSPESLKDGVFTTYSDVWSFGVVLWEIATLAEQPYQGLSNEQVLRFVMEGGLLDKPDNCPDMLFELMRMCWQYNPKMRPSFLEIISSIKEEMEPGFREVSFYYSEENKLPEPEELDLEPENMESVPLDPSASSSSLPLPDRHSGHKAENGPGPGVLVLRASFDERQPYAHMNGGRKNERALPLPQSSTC

`O=C1Nc2ccc(Cl)cc2/C1=C/c1cc(Cl)c(O)c(Cl)c1`: the residual activity stood at 46% in test [1]; 12% in [2]; 1% in test [3]; 61% in [4]; 15% in [5]; 86% in test [6]. Moreover, the residual activity in test [7] amounted to 53%; in test [8], 126%; in test [9] it was 95%; in [10] it was 79%; in [11], 99%; in test [12], 76%. Moreover, the residual activity in [13] is 85% (inactive); in test [14], 83%; in test [15], 98%; in test [16], 56%.
Turning to `CCCC(=O)Oc1ccc2[nH]c(C(=O)c3cc4ccccc4[nH]3)cc2c1`, the residual activity is 98% in test [1]; 106% in [2]; 99% in [3]; 70% in test [4]; 36% in test [5]; 98% in test [6]. For the same compound, the residual activity in [7] was 94%; in [8] it was 143%; in [17], 106%; in test [9] it was 102%; in [10] it was 81%; in [11] it was 92%. The residual activity in [12] was 75%; in test [13], 99% (inactive); in test [18] it was 101%; in test [19], 103%; in test [15], 99%.
`Nc1ncnc2[nH]nc(Nc3ccc(F)cc3)c12`: the residual activity in [2] was determined as 78%; in [3], 53%; in test [4], 37%; in test [5], 16%; in [6], 56%; in [7], 11%. The residual activity in test [8] was found to be 127%; in [17] it was 94%; in [20], 98%; in test [9], 110%; in test [10] it was 104%; in test [11], 107%. Besides, the residual activity in test [12] is 92%; in [13], 113% (inactive); in [14], 109%; in [18], 81%; in [19], 64%; in [15] it was 106%.
For the compound `O=C1NC(=O)c2c1c1c3ccccc3[nH]c1n1cncc21`, the residual activity in [1] amounted to 42%; in [2] it was 8%; in test [3], 18%; in test [4], 54%; in [5], 39%; in [6], 38%. The residual activity stood at 35% in test [7]; 9% in test [8]; 14% in test [17]; 85% in test [9]; 81% in [10]; 71% in test [11]. Also, the residual activity is 102% (inactive) in test [13]; 52% in test [14]; 41% in test [18]; 25% in [19]; 90% in [15]; 42% in [16].

As usually defined, the residual activity is the signal under treatment as a percentage of the control signal.
